Laboratory results published in PubChem BioAssay (EPA / NIEHS).
Values joined by “and” are separate entries in the source; they are usually repeats but may differ in a detail not shown here. Equal entries are not always repeated. A structure can be active in one record and inactive in another. Active and inactive are the calls of the source. Rule for the calls: active = hit-call score of the fitted dose curve at least 0.9, where 1 is the maximum; inactive = score below 0.9.

Experiments:
[1] = read-out: Transforming growth factor beta 1 (TGFb1), TGFB1 (gene 7040); experiment: BSK_KF3CT_TGFb1: BioMAP Diversity Plus: KF3CT Assay for Transforming growth factor beta 1 (TGFb1) Biomarker Activity (AID 2283072); details: primary human keratinocytes with fibroblasts; actives raise or lower the signal
Method in brief: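 Human keratinocyte plus foreskin fibroblast primary co-culture, dosed with chemical for 24 h. TGF-b1 quantified by ELISA. Activity fitted bidirectionally against DMSO negative control as baseline.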

[2] = read-out: C-C motif chemokine 2 (Homo sapiens) (UniProt P13500); experiment: BSK_KF3CT_MCP1: BioMAP Diversity Plus: KF3CT Assay for Monocyte Chemoattractant Protein 1 (MCP1/CCL2) Biomarker Activity (AID 2283073); details: primary human keratinocytes with fibroblasts; actives raise or lower the signal
Method in brief: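 Human keratinocyte plus foreskin fibroblast primary co-culture exposed to chemical for 24 h. MCP-1 levels measured by ELISA. Bidirectional curve fitting relative to DMSO negative control as baseline.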

[3] = read-out: Matrix Metallopeptidase 9 (MMP9), MMP9 (gene 4318); experiment: BSK_KF3CT_MMP9: BioMAP Diversity Plus: KF3CT Assay for Matrix Metallopeptidase 9 (MMP9) Biomarker Activity (AID 2283074); details: primary human keratinocytes with fibroblasts; actives raise or lower the signal;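 for AC50: MMP9 protein level quantified by ELISA in the co-culture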
Method in brief: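 Keratinocyte plus foreskin fibroblast human primary skin co-culture was dosed with chemical and MMP-9 was quantified by ELISA 24 h later. Bidirectional curve fitting used DMSO as negative control and activity baseline.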

[4] = read-out: urokinase plasminogen activator (uPA), PLAU (gene 5328); experiment: BSK_KF3CT_uPA: BioMAP Diversity Plus: KF3CT Assay for urokinase plasminogen activator (uPA) Biomarker Activity (AID 2283075); details: primary human keratinocytes with fibroblasts; actives raise or lower the signal
Method in brief: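 Human keratinocyte plus foreskin fibroblast primary co-culture exposed to chemical for 24 h. uPA levels were quantified by ELISA, and activity was fitted bidirectionally against a DMSO negative-control baseline.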

CD40, CD40 (gene 958) = experiment: BSK_LPS_CD40: BioMAP Diversity Plus: LPS Assay for CD40 Biomarker Activity (AID 2283076); details: primary human HUVEC with PBMC; actives raise or lower the signal
Method in brief: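 Primary human umbilical vein endothelial cells co-cultured with peripheral blood mononuclear cells, LPS-stimulated, were dosed with chemical and read 24 h later. CD40 levels were measured by ELISA and fitted bidirectionally against DMSO as negative control and baseline.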

[5] = read-out: E-selectin (Homo sapiens) (UniProt P16581); experiment: BSK_LPS_Eselectin: BioMAP Diversity Plus: LPS Assay for Eselectin Biomarker Activity (AID 2283077); details: primary human HUVEC with PBMC; actives raise or lower the signal
Method in brief: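 Human umbilical vein endothelial cells co-cultured with peripheral blood mononuclear cells under LPS stimulation; E-selectin measured by ELISA 24 h after chemical dosing. Activity fitted bidirectionally against DMSO as negative control and baseline.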

[6] = read-out: Interleukin-8 (IL8), CXCL8 (gene 3576); experiment: BSK_LPS_IL8: BioMAP Diversity Plus: LPS Assay for Interleukin-8 (IL8) Biomarker Activity (AID 2283078); details: primary human HUVEC with PBMC; actives raise or lower the signal
Method in brief: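 Human umbilical vein endothelial cells co-cultured with PBMC were stimulated with LPS; IL-8 levels were measured by ELISA 24 h after chemical dosing. Activity was fitted bidirectionally against DMSO as negative control and baseline.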

[7] = BSK_LPS_SRB: Viability Assessment in the BioMAP Diversity Plus: LPS Assay (AID 2283079); details: primary human HUVEC with PBMC;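 note: total protein by sulforhodamine B absorbance as a cytotoxicity measure; measured one day after compound addition; fitted in both directions against DMSO so loss or gain of signal counts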
Method in brief: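 Human umbilical vein endothelial cells co-cultured with PBMC (LPS system) were dosed for 24 h. Total protein was stained with 0.1% sulforhodamine B after 10% TCA fixation, read at 560 nm, and fitted bidirectionally against DMSO baseline.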

[8] = read-out: Interleukin-1 alpha (IL1a), IL1A (gene 3552); experiment: BSK_LPS_IL1a: BioMAP Diversity Plus: LPS Assay for Interleukin-1 alpha (IL1a) Biomarker Activity (AID 2283080); details: primary human HUVEC with PBMC; actives raise or lower the signal
Method in brief: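 Human umbilical vein endothelial cells co-cultured with peripheral blood mononuclear cells were LPS-stimulated and exposed to test chemicals for 24 h. IL-1 alpha was quantified by ELISA, with bidirectional curve fitting against DMSO as the negative control and baseline.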

[9] = read-out: TIMP metallopeptidase inhibitor 2 (TIMP2), TIMP2 (gene 7077); experiment: BSK_KF3CT_TIMP2: BioMAP Diversity Plus: KF3CT Assay for TIMP metallopeptidase inhibitor 2 (TIMP2) Biomarker Activity (AID 2283071); details: primary human keratinocytes with fibroblasts; actives raise or lower the signal
Method in brief: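 Human primary keratinocyte/foreskin fibroblast co-culture dosed with chemical and sampled at 24 h. TIMP-2 levels quantified by ELISA; bidirectional fitting against DMSO negative control as baseline.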

Chain of E-selectin (Homo sapiens) (P16581 whole entry, looked up): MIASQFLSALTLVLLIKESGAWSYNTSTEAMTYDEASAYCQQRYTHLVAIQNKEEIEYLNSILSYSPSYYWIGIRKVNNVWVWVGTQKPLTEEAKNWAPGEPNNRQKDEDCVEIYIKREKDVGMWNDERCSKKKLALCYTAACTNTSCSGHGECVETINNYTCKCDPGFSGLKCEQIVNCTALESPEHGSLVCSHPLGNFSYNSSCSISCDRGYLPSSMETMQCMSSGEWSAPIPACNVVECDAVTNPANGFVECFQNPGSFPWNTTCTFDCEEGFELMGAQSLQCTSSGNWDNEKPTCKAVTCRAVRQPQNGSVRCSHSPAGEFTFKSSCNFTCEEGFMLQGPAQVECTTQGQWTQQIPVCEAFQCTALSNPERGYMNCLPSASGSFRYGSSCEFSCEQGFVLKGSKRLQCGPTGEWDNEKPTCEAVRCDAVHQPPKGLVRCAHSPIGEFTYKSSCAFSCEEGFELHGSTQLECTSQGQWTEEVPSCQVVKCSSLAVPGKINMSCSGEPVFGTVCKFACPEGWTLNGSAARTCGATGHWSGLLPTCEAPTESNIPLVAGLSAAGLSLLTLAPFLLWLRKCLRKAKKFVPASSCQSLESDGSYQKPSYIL

| SMILES | outcome [1] | outcome [2] | AC50 [3] | AC50 [4] | outcome (CD40, CD40 (gene 958)) | outcome [5] | outcome [6] | outcome [7] | outcome [8] | outcome [9] | AC50 [2] | outcome [3] | outcome [4] | AC50 (CD40, CD40 (gene 958)) | AC50 [5] | AC50 [6] | AC50 [1] | AC50 [7] | AC50 [8] |
| --- | --- | --- | --- | --- | --- | --- | --- | --- | --- | --- | --- | --- | --- | --- | --- | --- | --- | --- | --- |
| CCOc1nc(NC)nc(NC(=O)NS(=O)(=O)c2ccccc2C(=O)OC)n1 | inactive | inactive | 30.4 µM (active) | 37 µM (active) | inactive | inactive | inactive | inactive | inactive |  |  |  |  |  |  |  |  |  |  |
| CNC(=O)Oc1ccccc1OC(C)C | inactive |  |  |  | inactive | inactive | inactive | inactive | inactive | inactive | 0.147 µM (active) | inactive | inactive |  |  |  |  |  |  |
| O=C(O)C(F)(F)C(F)(F)C(F)(F)C(F)(F)C(F)(F)C(F)(F)C(F)(F)F | inactive | inactive |  |  | inactive | inactive | inactive | inactive | inactive |  |  | inactive | inactive | 23.1 µM (active) | 16.1 µM (active) | 30 µM (active) and 13.3 µM (active) |  |  |  |
| O=C(O)COc1ccc(Cl)cc1Cl | inactive | inactive |  |  | inactive | inactive | inactive | inactive | inactive | inactive |  | inactive | inactive |  |  |  |  |  |  |
| CC[C@H](C)[C@H]1O[C@]2(C=C[C@@H]1C)C[C@@H]1C[C@@H](C/C=C(\C)[C@@H](O[C@H]3C[C@H](OC)[C@@H](O[C@H]4C[C@H](OC)[C@@H](O)[C@H](C)O4)[C@H](C)O3)[C@@H](C)/C=C/C=C3\CO[C@@H]4[C@H](O)C(C)=C[C@@H](C(=O)O1)[C@]34O)O2 (tested in a mixture with another compound) |  |  | 5.77 µM (active) | 15.5 µM (active) |  |  |  |  |  |  | 7.59 µM (active) |  |  | 6.65 µM (active) | 9.62 µM (active) | 5.94 µM (active) | 31.7 µM (active) | 6.41 µM (active) | 6.51 µM (active) |
| CC1(C)C(C=C(Cl)Cl)C1C(=O)OC(C#N)c1ccc(F)c(Oc2ccccc2)c1 (centres undefined) | inactive | inactive |  |  | inactive | inactive |  |  | inactive | inactive |  | inactive | inactive |  |  | 20 µM (active) |  | 6.63 µM (active) |  |
| CCN(CC)C(=O)SCc1ccc(Cl)cc1 | inactive | inactive |  |  | inactive | inactive | inactive | inactive | inactive | inactive |  | inactive | inactive |  |  |  |  |  |  |
| O=[N+]([O-])/N=C1\NCCN1Cc1ccc(Cl)nc1 | inactive | inactive |  |  | inactive | inactive | inactive | inactive | inactive | inactive |  | inactive | inactive |  |  |  |  |  |  |
| CC(C)N(C(=O)COc1nnc(C(F)(F)F)s1)c1ccc(F)cc1 | inactive | inactive |  |  | inactive | inactive | inactive | inactive | inactive |  |  | inactive | inactive |  |  |  |  |  |  |
| CCS(=O)(=O)c1cccnc1S(=O)(=O)NC(=O)Nc1nc(OC)cc(OC)n1 | inactive |  |  |  | inactive |  |  | inactive | inactive | inactive | 0.202 µM (active) | inactive | inactive |  | 7.35 µM (active) | 5.47 µM (active) |  |  |  |
| CCc1ccc(C(=O)NN(C(=O)c2cc(C)cc(C)c2)C(C)(C)C)cc1 | inactive | inactive |  |  | inactive | inactive | inactive | inactive | inactive | inactive |  | inactive | inactive |  |  |  |  |  |  |
| COc1cc(OC)nc(NC(=O)NS(=O)(=O)c2cc(NC=O)ccc2C(=O)N(C)C)n1 | inactive | inactive |  |  | inactive | inactive | inactive | inactive | inactive | inactive |  | inactive | inactive |  |  |  |  |  |  |
